Screen size: about 310,000 compounds; about 14,000 (4.5%) showed an effect of 50% or more. Effects have a minus sign here. What follows is part of a selection rich in strong results, with near analogues and random picks from the rest.
What follows are molecules tested against human ether-à-go-go-related gene (hERG) potassium channel (human, UniProt Q12809) (assay: primary screen, population patch clamp on CHO cells stably expressing hERG; higher = less effect of the substance).
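Also: peak tail current of the secondary pulse compared with the same well before compound.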

Sequence of human ether-à-go-go-related gene (hERG) potassium channel (Q12809 whole entry, looked up): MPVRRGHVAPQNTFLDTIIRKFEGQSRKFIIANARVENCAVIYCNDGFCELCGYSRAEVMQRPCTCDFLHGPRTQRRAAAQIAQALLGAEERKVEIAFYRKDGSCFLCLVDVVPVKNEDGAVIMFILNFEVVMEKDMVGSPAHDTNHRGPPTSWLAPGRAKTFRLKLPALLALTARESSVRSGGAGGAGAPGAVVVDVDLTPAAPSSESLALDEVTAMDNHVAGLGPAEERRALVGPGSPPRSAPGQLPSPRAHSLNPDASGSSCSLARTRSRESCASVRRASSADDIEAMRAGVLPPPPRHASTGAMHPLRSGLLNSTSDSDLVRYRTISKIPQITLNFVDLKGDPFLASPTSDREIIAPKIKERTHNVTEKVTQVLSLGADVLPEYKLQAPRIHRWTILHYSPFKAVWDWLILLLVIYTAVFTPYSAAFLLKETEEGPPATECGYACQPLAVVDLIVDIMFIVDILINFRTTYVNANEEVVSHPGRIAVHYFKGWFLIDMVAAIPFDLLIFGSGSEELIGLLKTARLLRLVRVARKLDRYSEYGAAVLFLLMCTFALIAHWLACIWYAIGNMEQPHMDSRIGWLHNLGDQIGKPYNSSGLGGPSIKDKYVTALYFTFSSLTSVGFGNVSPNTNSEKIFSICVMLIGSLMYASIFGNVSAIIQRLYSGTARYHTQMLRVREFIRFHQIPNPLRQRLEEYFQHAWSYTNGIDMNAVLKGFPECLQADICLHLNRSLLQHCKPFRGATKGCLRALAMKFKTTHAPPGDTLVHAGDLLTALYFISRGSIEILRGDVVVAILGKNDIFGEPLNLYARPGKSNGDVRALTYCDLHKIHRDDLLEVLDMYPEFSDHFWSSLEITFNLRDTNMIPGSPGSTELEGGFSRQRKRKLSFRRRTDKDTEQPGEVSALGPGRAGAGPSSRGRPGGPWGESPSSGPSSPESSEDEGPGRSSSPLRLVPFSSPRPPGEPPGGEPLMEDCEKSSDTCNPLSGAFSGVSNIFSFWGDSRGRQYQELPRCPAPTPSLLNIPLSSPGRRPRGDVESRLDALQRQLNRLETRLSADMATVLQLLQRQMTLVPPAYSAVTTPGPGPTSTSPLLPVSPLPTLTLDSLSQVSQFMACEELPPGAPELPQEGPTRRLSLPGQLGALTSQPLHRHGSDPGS

SMILES | hERG current change (%, negative = inhibition) at 10uM
O=C1NC(=O)/C(=C\c2ccc(OCc3cccc(C(=O)O)c3)c(Cl)c2)N1 | 20.1%
O=c1n(-c2cccc(Cl)c2)c(=O)n2n1CCC2 | -6.81%
Fc1ccccc1N1CCN(C2CCCN(Cc3cccc(C(F)(F)F)c3)C2)CC1 (stereo not shown) | -52.1%
COC(=O)c1sccc1NC(=O)c1c(C)c(-c2cccc(Cl)c2)nc2ccccc12 | 16.7%
Cl.O=C(NCCOC(=O)c1ccc(C(=O)OCCNC(=O)c2cccnc2)s1)c1cccnc1 | 7.73%
C=CCn1cccc(C(=O)Nc2ccc(F)cc2)c1=O | -24.8%
COC(C(=O)Nc1ccc(F)cc1)c1ccccc1 (stereo not shown) | -0.691%
NS(=O)(=O)c1ccc(NC(=O)COC(=O)CCC2CCCCC2)cc1 | -5.65%
COC(=O)c1ccc(N2CCN(C)CC2)c(NC(=O)COc2ccc(OC)cc2)c1 | -53.5%
O=C(CN(c1ccccc1)S(=O)(=O)c1ccccc1)Nc1ccc(F)cc1 | 22.6%
c1ccc(CN2C3=NCCN3c3ccccc32)cc1 | -39.5%
CCN1CCCC1CNC1=NCCCCC1 (stereo not shown) | 7.64%
O=C(COC(=O)C1CCN(S(=O)(=O)c2cccs2)CC1)NCc1ccccc1 | -23.6%
COc1ccc(CNC(=O)CSc2ccc(Br)cc2)cc1OC | -63.1%
O=C(NC1CCCN(CCc2ccccc2)C1)c1c[nH]c2ccccc12 (stereo not shown) | -68.2%
CCC(c1nc2ccccc2c(=O)n1CCCn1ccnc1)N1C(=O)c2ccccc2C1=O (stereo not shown) | -38.8%
c1ccc(CN2CCN(Cc3ccc4ccccc4c3)CC2)cc1 | 5.24%
CCOC(=O)C1(CCOc2ccccc2)CCN(Cc2ccncc2)CC1 | -52%
CCOC(=O)C(Cc1ccccc1)NC(=O)CCCC(=O)c1ccccc1 (stereo not shown) | 0.911%
O=C(Nc1ccc2c(c1)OCO2)C1CCN(C(=O)c2ccc(Cl)cc2)CC1 | -73.5%
Cc1csc(CN(C)C(=O)C2CCC(=O)N(CCCc3ccccc3)C2)n1 (stereo not shown) | -5.37%
O=C(CCCN1C(=O)/C(=C/c2cccs2)SC1=S)Nc1cc([N+](=O)[O-])ccc1O | 21.1%
Cc1nc2ccccc2n1C1CCN(C(=O)Nc2ccccc2)CC1 | -60.5%

SMILES | hERG current change (%, negative = inhibition) at 10uM
Cc1ccc(C2CC(c3cccc(Br)c3)Nc3nnnn32)cc1 (stereo not shown) | -7.07%
CCCCN1C=CC(=C2C(=O)c3ccccc3C2=O)C=C1 | -1.69%
CCOC(=O)N1CCC(N(CCN(C)C)C(=S)Nc2ccccc2OCC)CC1 | -8.05%
Cc1ccc(/C=N/Nc2ccc(Cl)nn2)cc1 | -0.808%
COc1ccc(OCC(O)CN(C)C(=O)C(C)Oc2ccccc2)cc1 (stereo not shown) | 6.31%
Cn1c(CN2CCCC2)nc2cc(NC(=O)COc3ccccc3)ccc21 | -34.1%
O=C(COC(=O)c1cccs1)Nc1cc(S(=O)(=O)N2CCOCC2)ccc1Cl | -35.5%
O=C(C1CCN(S(=O)(=O)c2cccc3cccnc23)CC1)N1CCN(C2CCCCC2)CC1 | -0.647%
C=CCNC(=S)NC(=O)c1ccc(C)c(Br)c1 | 3.39%
CCN(CC)S(=O)(=O)c1cccc(C(=O)OCC(=O)Nc2ccccc2OC(F)F)c1 | -7.37%
Cc1cccc(CN2C(=O)[C@H]3Cc4c([nH]c5ccccc45)C(C)(C)N3C2=O)c1 | -1.56%
Cc1cc(C(=O)N/N=C/c2c(C)nn(-c3ccccc3)c2C)c(C)o1 | 3.8%
O=C(NC(=C(Cl)Cl)S(=O)(=O)c1ccc(Cl)cc1)c1ccccc1 | 3.23%
COCCNC(=O)CCCCCNS(=O)(=O)c1ccc(C)cc1 | 8.18%
Clc1ccc2c(c1)C(c1ccccc1Cl)=NCc1nncn1-2 | -4.37%
COc1ccccc1NC(=O)COC(=O)c1ccccc1C(=O)N1CCN(c2ccccc2)CC1 | -42.3%
Cc1cc(C(=O)N/N=C/c2ccc(OC(=O)c3ccccc3Br)cc2)n[nH]1 | 3.23%
CCOc1ccc(N(CC(=O)NCc2ccc(OC)cc2)C(=O)CCC(=O)Nc2nccs2)cc1 | 8.55%
O=C(CCNC(=O)c1ccc(Br)cc1)Nc1cccc(S(=O)(=O)N2CCCCC2)c1 | -36.1%
O=C(NCCc1ccccc1)C1CCN(C(=O)c2ccc([N+](=O)[O-])cc2)CC1 | -63.2%
CCOC(=O)C1CCN(C(=O)CCc2c(C)nc3cc(-c4ccccc4)nn3c2C)CC1 | -78.5%
Cc1cc(C)cc(NC(=O)CCCn2nc(C)c3c(C)n(-c4ccccc4)nc3c2=O)c1 | -4.07%
O=C(Nc1nc2ccc(S(=O)(=O)N3CCCC3)cc2s1)C1CCCCC1 | 4.81%
